Most compounds without a hit are left out; they make up all but 2.6% or so of the library.
uPA generation – qHTS for Inhibitors of Cell Surface uPA Generation; cell surface uPA generation assay, qHTS; hit rate 0.31% among 330,000; AID 540303, 2011; Potency, µM (titrated, usually from 38.3 µM), without a hit: at the highest dose activity change, negative = inhibition, hits mostly inhibitors; active = well fitted inhibition curve with a large enough effect; inconclusive = small, poorly fitted or top-dose-only effect; inactive = no such curve, though single readings can be large or run the other way; tested in mouse RAW 264.7 cells; also: potency is read from the fitted curve at half-maximal effect; % is scaled to controls: 0 for no effect and ±100 for the full control effect; nearly all actives have a fitted effect of over 55% in size
HepG2 tox – qHTS for Inhibitors of TGF-b: Cytotox Counterscreen; hit rate 0.76% among 410,000; Potency, µM (series often up to 46.1 µM), inactives show top-dose activity change, negative = cytotoxicity, usual class: cytotoxic; HepG2 CAGA-GFP viability, ATP luminescence, 18 h; also: potency is read from the fitted curve at half-maximal effect
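CellTiter-Glo luminescence gave cytotoxicity after 18 hours at 37 degrees C. The cells were HepG2 CAGA-GFP in 1% FBS DMEM, stimulated with 500 pg/mL TGF-beta after compound addition. %Activity was normalised to no-cell wells (complete cell-killing) and DMSO (no toxicity), and curves were fitted and classified.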
TGFb SMAD3 inh – qHTS for Inhibitors of TGF-b; Potency, µM (top dose mostly 46.1 µM), for inactives: at the top dose activity, negative = inhibition, usual class: inhibitors; hit rate 1.2% among 410,000; AID 588855, 2011; HepG2 CAGA-GFP TGF-b/SMAD3 reporter, GFP fluorescence, 18 h; TGF-beta stimulated, 500 pg/mL final; also: potency is read from the fitted curve at half-maximal effect; % is scaled to controls: 0 for no effect and ±100 for the full control effect; nearly all actives have a fitted effect of over 65% in size
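Inhibition was scored as loss of TGF-beta-induced (500 pg/mL final, 18 hours, 37 degrees C) GFP in HEPG2 cells carrying a CAGA-GFP reporter, in DMEM with 1% FBS. Well GFP was summed per cell; Activity was normalised to unstimulated and stimulated DMSO wells, then concentration-response fitting.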
S2 tox – Viability Counterscreen for Primary qHTS for Inhibitors of ATXN expression; S2 cells (HEK-293 line with an ATXN2-luciferase reporter) viability, CellTiter-Fluor protease fluorescence, 24 h; Potency, µM (series often up to 56.7 µM), hits mostly cytotoxic; hit rate 0.49% among 400,000; AID 651635, 2014; also: potency is read from the fitted curve at half-maximal effect; nearly all actives have a fitted effect of over 40% in size
Giardia kill – Small Molecules that selectively kill Giardia lamblia: qHTS; Giardia lamblia trophozoite viability; AID 540267, 2011; activity change, % at 7.66 µM, hits read low; hit rate 0.15% among 340,000; in the data active = activity change below about -80%; inconclusive = between about -30% and that limit;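 also: parasites exposed to compound for two days anaerobically before the ATP read; % is scaled to controls: 0 for no effect and ±100 for the full control effect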
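Luminescent ATP signal served as the viability read-out, measured 15-30 min after adding ATP detection reagent to trophozoites that had been incubated with compounds for 48 hrs at 37 deg C anaerobically at 100 cells/well.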
ATXN2 expr inh – Primary qHTS for Inhibitors of ATXN expression; hit rate 0.72% among 360,000; HEK-293 ATXN2-luciferase reporter, luminescence, 24 h; Potency, µM (top dose mostly 57 µM), for inactives: top-dose activity change, negative = inhibition, most hits filed as inhibitors; also: potency is read from the fitted curve at half-maximal effect; % is scaled to controls: 0 for no effect and ±100 for the full control effect; nearly all actives have a fitted effect of over 55% in size
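qHTS (up to 57 uM final) was run with 24 h compound exposure of reporter cells at 37 °C. Each well was multiplexed: SteadyGlo luminescence measured ATXN2-luciferase expression after a fluorogenic Gly-Phe-AFC viability readout (25 uM final).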
* hit, by the source's call; i = inactive; ? = inconclusive; . = not tested or not shown; [ ] = remark or other dose. Unless noted, calls follow the shape of the dose curve; as a rule, active = well fitted curve in the direction sought with a large enough effect; inconclusive = small, poorly fitted or top-dose-only effect, or another doubt; inactive = no such curve, though single readings can be large; an effect the other way counts as inactive or inconclusive.

SMILES	uPA generation	HepG2 tox	TGFb SMAD3 inh	S2 tox	Giardia kill	ATXN2 expr inh
CCOC(=O)c1[nH]c(C)c(C(=O)Nc2ccc(C)c(C)c2)c1C	?	-17%	-11%	i	4	3%
CS(=O)(=O)N(CC(O)CON=C1c2ccccc2-c2ccccc21)c1ccc(F)cc1 (stereo not given)	3%	-24%	18µM*	i	7	?
COC(=O)c1c[nH]c2c1-c1cc(C(=O)OCc3ccccc3)n(S(=O)(=O)c3ccc(C)cc3)c1C(=O)C2=O	-4%	0.56µM*	0.45µM*	?	-19	?
CCc1ccc(C(=O)Nc2cc(CN3CCN(C)CC3)cc(C(F)(F)F)c2)cc1C#Cc1cnc2ccnn2c1	.	.	.	.	.	24µM*
C=C(C)C1CCC2(C(=O)O)CCC3(C)C(CCC4C5(C)C(C=O)C(O)C(C)(C)C5CCC43C)C12 (stereo not given)	-14%	-27%	13µM*	?	-13	?
CCOC1=C2CN(S(=O)(=O)c3ccc(C)cc3)[C@H](c3cccc4ccccc34)C[C@H]2C(C#N)(C#N)C(C#N)(C#N)C1	.	-43%	?	.	.	14µM*
COc1ccc(-c2nnc(NC(=O)c3ccc(F)cc3)o2)cc1	?	-19%	?	20µM*	-18	-15%
Cc1cc(C)nc(SCC(=O)NC2=NN=C(c3ccc(Br)cc3)CS2)n1	.	-15%	-2%	32µM*	-18	?
COc1cc2ncnc(Nc3ccc(F)c(Cl)c3)c2cc1NC(=O)C=CCN1CCCCC1	.	.	.	.	.	31µM*
O=C(CCS(=O)(=O)c1ccccc1)Nc1nc2cc3c(cc2s1)OCO3	2%	14%	?	i	-9	19%
COc1ccc(CN2CCOc3ccc(CN4CCC(Oc5cccnc5)CC4)cc3C2)cc1C	.	.	.	i	.	.
C1=Cc2ccccc2/C1=C\c1cccc(/C=C2\C=Cc3ccccc32)c1	.	-97%	?	.	.	.
CCOC(=O)N1CCN(Cc2ccc3c(c2)CN(C(=O)c2ccc(C#CC(C)(C)O)o2)CCO3)CC1	.	.	.	i	.	.
CC(C)(C)n1ncc2c(=O)n(Cc3ccccc3F)cnc21	.	-17%	-7%	.	.	.
COc1ccccc1C1CN(Cc2cccc3c2OCO3)Cc2ccccc2O1 (stereo not given)	.	.	.	i	.	.
CCOc1ccc(N2CC(c3nc4ccccc4n3CCOc3ccc(CC)cc3)CC2=O)cc1 (stereo not given)	.	-6%	?	i	.	15%
Cc1ccc(C(=O)Nc2ccc3c(c2)OCO3)cc1	?	-21%	-23%	i	?	-11%
O=C(O)C(=O)Nc1cccc(-c2nn[nH]n2)c1	.	.	.	i	.	1%
O=C(CCl)Nc1cn(-c2ccccc2)nc1-c1ccccc1	?	22µM*	?	8.9µM*	-16	.
COCCCNC(=O)c1cnn(-c2ncc3c(n2)-c2ccccc2CCC3)c1C	.	.	.	i	.	.
O=C(c1cc(-c2ccccc2)nc2ccccc12)N1N=C(C(F)F)CC1(O)C(F)F (stereo not given)	.	-33%	-12%	i	-3	5%
COc1ccc(CN2CCCC(n3cc(C(=O)N4CCCCC4)nn3)C2)c(OC)c1C (stereo not given)	.	.	.	i	.	.
COC(=O)N1C(=O)[C@](c2ccc(Cl)cc2)(C(C)C)N1C(=O)OC	?	16µM*	?	32µM*	-8	?
COc1ccc(C(=O)Oc2c(C)occc2=O)cc1OC	-11%	-1%	10%	i	18	-11%
CCOC(=O)c1ccc(N2C(=O)c3n[nH]c(-c4ccco4)c3C2c2cccc(OC)c2)cc1 (stereo not given)	.	-73%	4.5µM*	?	.	?
SMILES	uPA generation	HepG2 tox	TGFb SMAD3 inh	S2 tox	Giardia kill	ATXN2 expr inh
Cc1cccc(C)c1OCCn1c(CCNC(=O)C2CCCCC2)nc2ccccc21	.	-59%	13µM*	.	-9	.
CCOC(=O)C(=NCC1CCCO1)NNc1ccccc1Cl (stereo not given)	-1%	1.3µM*	-5%	i	1	-9%
CCC1(C2CCN(C(=O)c3ccc4ccccc4c3)CC2)NC(=O)N(CCc2scnc2C)C1=O (stereo not given)	.	.	.	i	.	.
Cc1nc2n(c(=O)c1CCN1CCC(c3noc4cc(F)ccc34)CC1)CCC[C@H]2O	.	.	.	i	.	-11%[25.6 µM]
OCCNCCCCSc1ccc(Cl)cc1	8.9µM*	-7%	-2%	i	-8	.
O=C(O)CCn1cc(/C=C\C(=O)c2ccc(Cl)cc2)c(-c2cccc(Br)c2)n1	-5%	-32%	-13%	i	-11	-15%
Cc1cc(NC(=O)c2cc([N+](=O)[O-])ccc2Cl)no1	-9%	-26%	-23%	i	1	-1%
CCN(CCN(C)Cl)/[N+]([O-])=N/Oc1ccc([N+](=O)[O-])cc1[N+](=O)[O-]	.	-102%	?	.	.	.
O=S(=O)(Nc1cccc2cccnc12)C1CC1	.	-26%	?	.	7	.
C#CCOCCOCCOCCNc1nc(N2CCN(C(=O)CCCCCCCCCCNC(=O)[C@H](CCCCN)n3cc(C[C@@H](C)CC)nn3)CC2)nc(N2CCN(C(=O)CCCCCCCCCCNC(=O)[C@@H]([C@H](C)O)n3cc(C)nn3)CC2)n1	?	13µM*	?	10µM*	-20	10µM*
COc1ccc(/C=N/Nc2cc(C)nc(-n3nc(C)cc3C)n2)cc1	-7%	-24%	0%	?	6	20µM*
Cc1ccc(S(=O)(=O)N2[C@@H](c3ccc(Br)cc3)C(C(=O)O)=CC[C@H]2c2ccc(Cl)cc2)cc1	6%	-29%	?	i	-4	1%
Cc1ccccc1CN1C(=O)c2ccccc2S1(=O)=O	-17%	-25%	-1%	i	-18	8%
Cc1ccc(C2=NN(C(=O)CCl)C(c3cccs3)C2)o1 (stereo not given)	-23%	8.9µM*	8.9µM*	.	-21	7.5µM*
O=C(c1ccc(N2CCC(NCCCn3ncc4ccccc43)CC2)cc1)N1CCOCC1	.	.	.	i	.	.
O=C(CNc1ccccc1)N/N=C/c1c(O)ccc2ccccc12	?	-42%	?	i	2	7.1µM*
CCc1oc(C(=O)OC)cc1CSC(=N)N	-2%	16µM*	0%	i	14	18%
CCCc1cc(NCc2ccccn2)n2nc(C)c(-c3ccccc3)c2n1	-4%	-41%	?	?	14	10µM*
CC12CCC=CC1C(c1ccc(/C=C/c3ccccc3)cc1F)N(Cc1ccccc1)C2=O (stereo not given)	.	-33%	-5%	.	8	.
COc1ccc(CC(=O)NCCc2sc(-c3ccc(Cl)cc3)nc2C)cc1OC	.	-21%	7.9µM*	?	.	-16%
Cn1c2ccccc2c(=O)c2cc(C#CC3(O)CCCCC3)ccc21	1.3µM*	-26%	7%	i	?	?
CN1c2ccccc2C(C)(C)[C@]12C=Cc1cc(O)ccc1O2	-12%	-38%	18µM*	?	8	-14%
O=C1CC(N(CCc2ccccc2)C(=S)Nc2ccccc2)C(=O)N1c1ccc(Br)cc1 (stereo not given)	1%	2.2µM*	?	?	-15	?

Screening results as filed in PubChem.
